Source: PubChem (Broad Institute)
A selection follows.
aSyn UTR act: Activators via SNCA 5'UTR binding, MLPCN; alpha-synuclein 5'UTR reporter, activators screen; activity score, % (tested at 7.5 µM), hits read low; 300,000 compounds, 7.1% hits; AID 1814; in the data active = activity score below about -60%
A number is an active result; n = inactive.

SMILES	aSyn UTR act
COc1ccc2oc(C(=O)Nc3ccc(C)cn3)c(C)c2c1	-124.2
O=C(c1ccc2oc(CCc3ccccc3)nc2c1)N1CCC(O)CC1	-73
COc1cccc2cc(CC(=O)c3cc(C)ccc3C)c(=O)oc12	-116
O=C(N/N=C/c1cc(Br)cs1)c1c[nH]c2ccccc12	-68
COc1ccc(N2C(=O)c3ccccc3NC2(C)C)cc1	-69.3
Nc1ccc(C#Cc2ccc3sc4ccccc4c(=O)c3c2)cc1	-190
O=C(NCCc1ccccc1)C(=O)Nc1ccc2c(c1)OCCO2	-136.8
O=C(COc1ccccc1)N1CCc2ccccc21	-167
O=C(O)c1ccc(-c2noc(-c3ccccc3C(F)(F)F)n2)cc1	-108.8
O=C(Nc1ccc(Cl)cn1)c1ccc(Oc2ccccc2)cc1	-143
Cc1csc(=NC(=O)c2ccccc2)n1C	-126.0
O=C(/C=C/c1ccccc1)/C=C/c1ccccc1	-112
Cc1ccc(C2=NCN(c3ccc(C(=O)O)cc3)C(=S)N2)cc1	-116.5
Nc1ccc2oc(CCc3ccccc3)nc2c1	-118
O=C(CSc1nc2ccccc2[nH]1)c1ccc2c(c1)OCO2	-140
CCOC(=O)CNc1c(-c2ccc(OC)cc2)nc2ccc(Cl)cn12	-127
CCCCCc1ccc(-c2cn(Cc3ccc(C)cc3)nn2)cc1	-99.5
CC1CCN(CC(CS(=O)(=O)c2ccc([N+](=O)[O-])cc2)N2CCC(C)CC2)CC1 (centres undefined)	-66
Cc1cc(NC(=O)c2ccc3c(c2)OCCO3)ccc1NC(=O)c1ccco1	-66.2
Clc1ccc(-c2csc(N/N=C\c3cccnc3)n2)cc1	-77
COc1cc(N)ccc1C(=O)O	-76.0
Cc1cc(=O)oc2cc(NC(=O)c3ccccc3OC(F)F)ccc12	-113.7
c1ccc2[nH]c(CSc3nc4ccccc4o3)nc2c1	-78
COC(=O)c1sccc1N/N=C/c1cccc(Oc2ccccc2)c1	-64
O=C(/C=C/c1ccccc1)NCCc1ccccc1	-154
SMILES	aSyn UTR act
CCOC(=O)c1ccc(Nc2cc(C)nc(-c3ccccc3)n2)cc1	-213
CC(=O)Nc1ccc(S(=O)(=O)N/N=C/c2ccc(C)s2)cc1	-137
O=C(c1cc(-c2ccc(Cl)cc2Cl)on1)N1CCOCC1	n
Cc1ccc(O)c(C(=O)CC(=O)c2cccc(F)c2)c1	-85
c1cc2c(cc1C1CCCCC1)c1c3n2CCCNC3CCC1 (centres undefined)	n
Fc1ccc(-c2csc(/C=C/c3ccc4c(c3)OCO4)n2)cc1	-186
CCC(C)/C(C)=N/NC(=O)c1ccc(CSc2nc3ccccc3s2)cc1 (centres undefined)	-156
CCc1ccc(-c2cc(C)no2)cc1S(=O)(=O)N1CCN(c2ccccc2)CC1	-73
O=C1/C(=C/c2cccs2)SC(=S)N1CCC(=O)N1CCCCC1CCO (centres undefined)	-109
c1ccc(-c2nc(-c3cccnc3)cs2)cc1	-108.6
COc1cccc2cc(-c3nc4ccccc4o3)c(=O)oc12	-169
CCN1CCCC1CNC(=O)c1cc(COc2ccc(C)c(C)c2)on1 (centres undefined)	-62.8
Nc1c(C(=O)Nc2ccc3c(c2)OCCO3)nnn1Cc1ccc(Br)cc1	-220
O=C(Cn1nnc(-c2ccccc2)n1)N1CCCCC1	-70.3
Nc1nc(-c2ccc(Oc3ccccc3)cc2)cs1	-123
O=C1c2ccccc2C(=O)C12OC2c1ccc(Cl)cc1 (centres undefined)	-72
COc1ccc(C2Nc3ccccc3C(=O)N2c2ccc(C)cc2)cc1Cn1nnc2ccccc21 (centres undefined)	-121.6
Cn1cccc1C(=O)OCC(=O)Nc1ccc2c(c1)OCO2	-100.9
COc1ccc(/C(N)=N/OC(=O)c2cccc([N+](=O)[O-])c2)cc1	-129
COc1cccc2cc(CC(=O)c3ccccc3)c(=O)oc12	-147
COc1ccc(C2C(C#N)=C(N)Nc3nc4ccccc4n32)cc1 (centres undefined)	-179
Cc1c(-c2ccc(Cl)cc2)[n+](=O)c(-c2ccccc2)cn1[O-]	-118
Cc1noc(/C=C/c2ccc(-c3ccccc3Cl)o2)c1[N+](=O)[O-]	-63
Cc1nc(Nc2nc3ccccc3o2)nc2c1CCC2	n
O=C(Nc1cc2c(cc1Cl)OCCCO2)c1ccco1	-143.7
SMILES	aSyn UTR act
Cc1cc2oc3ccc(NCCCN4CCOCC4)cc3c(=O)c2cc1C	-96.7
O=C(Nc1ccccc1)c1ccc(Br)o1	-73
CCc1ccc2[nH]c(C(=O)Nc3ccc4c(c3)OCO4)cc2c1	-94.3
CCCCn1cnc2c(oc3ccccc32)c1=O	-121
O=C(O)C1CCC(c2ccc(-c3ccccc3)cc2)CC1 (centres undefined)	-84.4
CC(=O)c1ccc(Sc2ccc(C(C)=O)cc2)cc1	-63.5
Cc1occc1-c1nnc(-c2cc([N+](=O)[O-])cc([N+](=O)[O-])c2)o1	-133
O=C(Nc1ccccc1)C1=C[C@@H](c2ccc(Br)cc2)C[C@@H](OCCCCO)O1	-94.8
Cn1nc(-c2ccccc2)cc1NC(=O)C1CCCCC1	-69.5
O=C(c1cc(COc2ccc(F)cc2F)on1)N1CC2C[C@@H]3CC1C[C@H](C2)C3	-97
COc1ccc(C(=O)/C=C/Sc2nc3ccccc3o2)cc1	-169.0
COCOc1ccc(-c2cc(=O)c3c(O)cc(OCOC)cc3o2)cc1	-127
CCCC/C(=N\NC(=O)c1ccc(Br)o1)c1ccccc1	-69
